According to PubChem BioAssay AID1159580 (chemical genetic matrix, 2015):
Hit rate of the full screen: of about 5,500 compounds, about 2,000 (36%) were called active. About 18% were inconclusive and are not listed. No stated cut-off is given here; in the data, active means normalized growth mostly below about 0.91 (no sharp cut-off); inconclusive means no clear call, values can overlap the other calls; inactive means mostly above about 0.92. Some of the results follow.

Experiment: chemical genetic growth profiling, strain panel (AID 1159580);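 further: tested at 20 µM; growth read once vehicle control cultures reached saturation at 30 °C; 1 = growth at the plate median or of vehicle wells; lower values mean less growth of the strain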
Details: growth OD

Measured: normalized growth

CCC(=O)Nc1ccc(Cl)c(Cl)c1
inactive: S. cerevisiae deletion strains, locus YJR043C, strain POL32, active compounds read low 0.931 | S. cerevisiae deletion strains, locus YJR075W, strain HOC1, active compounds read low 0.965 | S. cerevisiae deletion strains, locus YKL009W, strain mrt4, active compounds read low 0.976 | S. cerevisiae deletion strains, locus YKL068W, active compounds read low 0.999 | S. cerevisiae deletion strains, locus YKL085W, strain MDH1 (second series), active compounds read low 0.999 | S. cerevisiae deletion strains, locus YKL085W, strain MDH1, active compounds read low 0.999 | S. cerevisiae deletion strains, locus YKL160W, strain elf1, active compounds read low 0.984 | S. cerevisiae deletion strains, locus YKL190W, strain CNB1, active compounds read low 1 | S. cerevisiae deletion strains, locus YKR001C, strain vps1, active compounds read low 0.973 | S. cerevisiae deletion strains, locus YKR026C, strain gcn3, active compounds read low 1 | S. cerevisiae deletion strains, locus YKR091W, strain srl3, active compounds read low 0.982 | S. cerevisiae deletion strains, locus YLL001W, strain dnm1, active compounds read low 0.99 | S. cerevisiae deletion strains, locus YLL026W, active compounds read low 0.989 | S. cerevisiae deletion strains, locus YLL041C, strain sdh2, active compounds read low 0.996 | S. cerevisiae deletion strains, locus YLR027C, strain aat2, active compounds read low 1 | S. cerevisiae deletion strains, locus YLR039C, strain RIC1, active compounds read low 1.02 | S. cerevisiae deletion strains, locus YLR058C, strain SHM2, active compounds read low 1 | S. cerevisiae deletion strains, locus YLR102C, strain apc9, active compounds read low 1 | S. cerevisiae deletion strains, locus YLR221C, strain rsa3, active compounds read low 0.986 | S. cerevisiae deletion strains, locus YLR258W, strain gsy2, active compounds read low 0.996 | S. cerevisiae deletion strains, locus YLR262C, strain YPT6 (second series), active compounds read low 1 | S. cerevisiae deletion strains, locus YLR262C, strain YPT6, active compounds read low 0.978 | S. cerevisiae deletion strains, locus YLR268W, strain sec22, active compounds read low 0.982 | S. cerevisiae deletion strains, locus YLR320W, strain mms22, active compounds read low 0.969 | S. cerevisiae deletion strains, locus YLR330W, strain CHS5, active compounds read low 0.995 | S. cerevisiae deletion strains, locus YLR342W, strain FKS1 (second series), active compounds read low 0.981 | S. cerevisiae deletion strains, locus YLR342W, strain FKS1, active compounds read low 0.973 | S. cerevisiae deletion strains, locus YLR357W, strain rsc2, active compounds read low 0.952 | S. cerevisiae deletion strains, locus YLR370C, strain arc18, active compounds read low 0.985 | S. cerevisiae deletion strains, locus YLR371W, strain rom2, active compounds read low 1.01 | S. cerevisiae deletion strains, locus YLR384C, strain iki3, active compounds read low 1.01 | S. cerevisiae deletion strains, locus YLR418C, strain cdc73, active compounds read low 0.866 | S. cerevisiae deletion strains, locus YML016C, strain PPZ1, active compounds read low 0.997 | S. cerevisiae deletion strains, locus YML032C, strain rad52, active compounds read low 1 | S. cerevisiae deletion strains, locus YML120C, strain ndi1, active compounds read low 1 | S. cerevisiae deletion strains, locus YML124C, strain tub3, active compounds read low 1 | S. cerevisiae deletion strains, locus YMR058W, strain fet3, active compounds read low 0.993 | S. cerevisiae deletion strains, locus YMR078C, strain ctf18, active compounds read low 1 | S. cerevisiae deletion strains, locus YMR125W, strain sto1, active compounds read low 0.98 | S. cerevisiae deletion strains, locus YMR129W, active compounds read low 0.98 | S. cerevisiae deletion strains, locus YMR205C, strain PFK2, active compounds read low 0.958 | S. cerevisiae deletion strains, locus YMR223W, strain ubp8, active compounds read low 1 | S. cerevisiae deletion strains, locus YMR231W, strain pep5, active compounds read low 0.997 | S. cerevisiae deletion strains, locus YMR263W, strain SAP30, active compounds read low 0.986 | S. cerevisiae deletion strains, locus YMR307W, strain GAS1, active compounds read low 0.843 | S. cerevisiae deletion strains, locus YNL067W, strain RPL9B, active compounds read low 0.965 | S. cerevisiae deletion strains, locus YNL071W, strain lat1, active compounds read low 0.987 | S. cerevisiae deletion strains, locus YNL128W, strain TEP1, active compounds read low 0.988 | S. cerevisiae deletion strains, locus YNL153C, strain GIM3, active compounds read low 0.988 | S. cerevisiae deletion strains, locus YNL209W, strain ssb2, active compounds read low 0.988 | S. cerevisiae deletion strains, locus YNL233W, strain BNI4, active compounds read low 0.976 | S. cerevisiae deletion strains, locus YNL248C, strain rpa49, active compounds read low 0.991 | S. cerevisiae deletion strains, locus YNL250W, strain rad50, active compounds read low 1.01 | S. cerevisiae deletion strains, locus YNL271C, strain bni1, active compounds read low 1.01 | S. cerevisiae deletion strains, locus YNL298W, strain CLA4, active compounds read low 0.995 | S. cerevisiae deletion strains, locus YNL307C, strain MCK1, active compounds read low 0.992 | S. cerevisiae deletion strains, locus YNL322C, strain KRE1 (second series), active compounds read low 0.987 | S. cerevisiae deletion strains, locus YNL322C, strain KRE1, active compounds read low 0.995 | S. cerevisiae deletion strains, locus YNR049C, strain mso1, active compounds read low 0.994 | S. cerevisiae deletion strains, locus YNR052C, strain pop2, active compounds read low 1.02 | S. cerevisiae deletion strains, locus YOL006C, strain TOP1, active compounds read low 0.885 | S. cerevisiae deletion strains, locus YOL012C, strain htz1 0.818 | S. cerevisiae deletion strains, locus YOL147C, strain pex11, active compounds read low 0.999 | S. cerevisiae deletion strains, locus YOR001W, strain rrp6, active compounds read low 0.994 | S. cerevisiae deletion strains, locus YOR061W, strain CKA2, active compounds read low 0.997 | S. cerevisiae deletion strains, locus YOR069W, strain VPS5, active compounds read low 1.01 | S. cerevisiae deletion strains, locus YOR070C, strain gyp1, active compounds read low 0.998 | S. cerevisiae deletion strains, locus YOR080W, strain dia2, active compounds read low 0.956 | S. cerevisiae deletion strains, locus YOR083W, strain WHI5, active compounds read low 0.994 | S. cerevisiae deletion strains, locus YOR106W, strain vam3, active compounds read low 0.988 | S. cerevisiae deletion strains, locus YOR136W, strain idh2, active compounds read low 0.998 | S. cerevisiae deletion strains, locus YOR144C, strain elg1, active compounds read low 0.995 | S. cerevisiae deletion strains, locus YOR184W, strain ser1, active compounds read low 0.977 | S. cerevisiae deletion strains, locus YOR265W, strain rbl2, active compounds read low 0.995 | S. cerevisiae deletion strains, locus YOR270C, strain vph1, active compounds read low 0.992 | S. cerevisiae deletion strains, locus YOR290C, strain snf2, active compounds read low 0.988 | S. cerevisiae deletion strains, locus YOR316C, strain cot1, active compounds read low 1.01 | S. cerevisiae deletion strains, locus YPL051W, strain arl3, active compounds read low 0.994 | S. cerevisiae deletion strains, locus YPL055C, strain LGE1, active compounds read low 0.904 | S. cerevisiae deletion strains, locus YPL078C, strain atp4, active compounds read low 0.988 | S. cerevisiae deletion strains, locus YPL106C, strain sse1, active compounds read low 0.952 | S. cerevisiae deletion strains, locus YPL240C, strain hsp82, active compounds read low 0.968 | S. cerevisiae deletion strains, locus YPL241C, strain CIN2, active compounds read low 0.993 | S. cerevisiae deletion strains, locus YPR119W, strain clb2, active compounds read low 1 | S. cerevisiae deletion strains, locus YPR141C, strain kar3, active compounds read low 1.01 | S. cerevisiae deletion strains, locus YPR163C, strain tif3, active compounds read low 0.997 | S. cerevisiae deletion strains, locus YPR167C, strain met16, active compounds read low 1 | S. cerevisiae deletion strains, strain wtn01, active compounds read low 1 | S. cerevisiae strains, strain wild type, active compounds read low 0.994
